Assay results: PubChem BioAssay (NCATS)
Records with an inconclusive call do not appear. For some assays here: Results with a measured potency or affinity are listed apart. Active and inactive are the calls of the source. Unless noted, no rule for the calls is given here.

Key:
[1] = Ebola virus entry assay, green channel fluorescence
[2] = Ebola virus entry assay, reporter ratio channel; Channel type: primary
[3] = Ebola virus entry assay, blue channel (ratio component)
[4] = qHTS assay for measurement of the activity of small molecule inhibitors on Zika virus induced Caspase-3 activity in human iPSC derived neural progenitor cells (hNPCs) (AID 1224857; active = well fitted inhibition curve with a large enough effect; also: nearly all actives have a fitted effect of over 65% in size); settings: hNPCs ZIKV-induced caspase-3/7, Caspase-Glo luminescence, 6 h; series mostly up to 45.7 µM
Method in brief: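 Human iPSC-derived neural progenitor cells pretreated 1 hr with compounds, then infected with Zika virus (2 FFU/cell) for 6 hours at 37 C. Caspase-3/7 measured by Caspase-Glo luminescence; % inhibition calculated from induction scaled to uninfected (0%) and infected (100%) wells.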

[5] = qHTS assay for measurement of the activity of small molecule inhibitors on Zika virus induced Caspase-3 activity in human astrocytoma cells (AID 1224859; active = well fitted inhibition curve with a large enough effect); settings: SNB-19 ZIKV-induced caspase-3/7, luminescence, 6 h; series mostly up to 45.7 µM
Method in brief: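 SNB-19 astrocytoma cells, 250/well, pretreated 1 h with compounds, then Zika virus at 2 FFU/cell for 6 h at 37 C; Caspase-Glo 3/7 luminescence after 30 min; percent inhibition normalised to uninfected and infected controls.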

Measured: Potency

Oc1c(I)cc(I)c2cccnc12
inactive: [1] | [2] | [3]

Cc1cc(-c2ccccc2)nnc1NCCN1CCOCC1
inactive: [1] | [2] | [3]

CC(=O)N[C@@H](Cc1ccc(O)cc1)C(=O)O
inactive: [1] | [2] | [3]

Cc1cc(O)ccc1Cl
inactive: all assays above

[O-][n+]1cccc(/C(Cl)=N/OC[C@@H](O)CN2CCCCC2)c1
inactive: [1] | [2] | [3]

C[C@@H]1CN(c2c(F)c(N)c3c(=O)c(C(=O)O)cn(C4CC4)c3c2F)C[C@H](C)N1
inactive: [1] | [2] | [3]

[O-][n+]1cccc(CO)c1
inactive: [1] | [2] | [3]

O=C(Nc1ccc(Oc2ccc(Cl)cc2)c(Cl)c1)c1cc(I)cc(I)c1O
inactive: [1] | [2] | [3]

C[C@H](CN1CCCC1)C(=O)c1ccc(C(F)(F)F)cc1
inactive: [1] | [2] | [3]

CC(C[N+](C)(C)C)OC(N)=O (configuration not stated)
inactive: [1] | [2] | [3]

O=C(O)c1ccccn1
inactive: [1] | [2] | [3]

CCCCC(CC)COC(=O)c1ccc(N(C)C)cc1 (configuration not stated)
inactive: [1] | [2] | [3]

COc1cc2c(cc1OC)C(=O)CC2
inactive: [1] | [2] | [3]

CN[C@@H](C)[C@H](O)c1ccccc1
inactive: all assays above

O=C(Oc1ccccc1)c1cccc(C(=O)Oc2ccccc2)c1
inactive: [1] | [2] | [3]

N#C/C(=C1\SCC(c2ccccc2Cl)S1)n1ccnc1 (configuration not stated)
inactive: [1] | [2] | [3]

C1CCC(NC2CCCCC2)CC1
inactive: all assays above

O=C(O)COc1ccccc1
inactive: all assays above

CCn1cc(C(=O)O)c(=O)c2cc3c(cc21)OCO3
inactive: [1] | [2] | [3]

COc1cc(S(N)(=O)=O)cc(C(=O)O)c1OC
inactive: [1] | [2] | [3]

O=C(Nc1cccc(C2=NCCN2)c1)Nc1cccc(C2=NCCN2)c1
inactive: [1] | [2] | [3]

CN1CCN(c2c(F)cc3c(=O)c(C(=O)O)cn4c3c2OCN4C)CC1
inactive: [1] | [2] | [3]

CC(C)(C)NC[C@H](O)c1ccc(O)cc1Cl
inactive: all assays above

COC(=O)c1cncn1C(C)c1ccccc1 (configuration not stated)
inactive: all assays above

CCCOC(=O)c1ccc(O)cc1
inactive: [1] | [2] | [3]

CN1C(=O)CC[C@H]1c1cccnc1
inactive: [1] | [2] | [3]

Cc1c(C)c2c(c(C)c1OC(=O)c1cccnc1)CC[C@@](C)(CCC[C@H](C)CCC[C@H](C)CCCC(C)C)O2
inactive: [1] | [2] | [3]

O=C(O)c1ccccc1NCCc1ccccc1
inactive: [1] | [2] | [3]

N[C@H]1C(O)O[C@H](CO)[C@@H](O)[C@@H]1O (some centres not stated)
inactive: [1] | [2] | [3]

Cc1ccc(Cl)c(O)c1
inactive: all assays above

CC(=O)N[C@@H](CCC(N)=O)C(=O)O
inactive: [1] | [2] | [3]
